Results on 29 compounds are retold here after ChEMBL document CHEMBL4513216, “Probing the Open Global Health Chemical Diversity Library for Multistage-Active Starting Points for Next-Generation Antimalarials” (ACS Infect Dis, 2020).

About 2,700 (4%) of roughly 68,000 compounds showed an effect of 50% or more. Only a selection was taken, and strong results are over-represented in it overall.

The test concerns Plasmodium berghei. Nature of the test: Screen against P. berghei liver stage (PbLuc), transformed with Luciferase, at 2uM. The following applies: tested at 2 uM. The test is classed as functional, HepG2.
As to `Cc1noc(C)c1CN1CCc2ncnc(-c3ccoc3)c2CC1`, the INHIBITION was -15.88%.
On to `Cc1nc(C(=O)NCCS(=O)(=O)N2CCCC2)cs1`, for which the INHIBITION was found to be 3.29%.
The same measure for `O=C(c1cccc(Cl)c1)N1CC[C@H]2[C@H]1CCN2CC1CCOCC1`: 49.03%; for `CC(C)C(=O)NCc1ccccc1NS(=O)(=O)c1ccccc1`: -1.56%; for `CCc1nc2n(n1)CC(NCc1nc(-c3cccnc3)no1)CC2` (centres undefined): 41.71%.
Regarding `CN1CCCCC1c1ncc2c(n1)CCN(Cc1ccc(F)cc1)C2` (centres undefined), the INHIBITION was found to be 19.06%.
As for `Cc1cccc(CN2CCc3cc(C(=O)O)c(N(C)C)nc3CC2)n1`, the INHIBITION stood at 30.19%.
On to `c1cnc(N2CC3(CCN(Cc4cccnc4)C3)C2)nc1`, for which the INHIBITION is reported as 52.91%.
For the compound `Cc1nccn1-c1ccc(=O)n(CCNC(=O)c2ccncc2)n1`, the INHIBITION is on record as -45.03%.
Take `Cc1ccc(CN(Cc2cc(C)no2)C2CC2)cc1`: the INHIBITION was found to be 2.01%.
The same measure for `Cc1nccn1C1CCCN(C(=O)c2ccc3nnc(C)n3c2)C1` (centres undefined): 6.12%.
The same measure for `CCN1CC(C(=O)NCc2ccccc2-n2cccn2)CC1=O` (centres undefined): 24.91%; for `CN(C)c1cc(CNC(=O)Nc2cccnc2N2CCCC2)ccn1`: -43.4%; for `O=C(C1=CCCC1)N1CCC[C@]2(C[C@@H](OCc3ccccn3)CO2)C1`: 3.72%.
The same measure for `Cc1nnc(C(C)NCC2(c3c(F)cccc3F)CCCC2)o1` (centres undefined): 50.9%; for `CCc1noc(C2CCN(C(=O)CCn3nc(C)cc3C)CC2)n1`: 12.3%.
With `O=C(NCC1CCCCO1)c1ccc(-c2ccco2)[nH]c1=O` (centres undefined), the INHIBITION worked out at 38.67%.
The same measure for `CC(=O)N1CCN(C(=O)CN2CCCC2c2c(C)nn(C)c2C)CC1` (centres undefined): 60.6%.
As for `CCC(=O)N1CCC2(CC1)CC(CC(N)=O)c1ccc(F)cc12` (centres undefined), the INHIBITION was determined as -10.13%.
For the compound `Cc1cc(=O)n2ncnc2n1CC(O)c1cc(F)ccc1F` (centres undefined), the INHIBITION worked out at 6.97%.
As for `CCN(CC)C(=O)[C@@H]1C[C@@H](n2cc(-c3cccc(OC)c3)nn2)CN1`, the INHIBITION came out at 57.75%.
Consider `CSc1nnc(C2CCN(C(=O)N3CCCC3)CC2)n1C`, for which the INHIBITION was 5.83%.
As to `COc1ccc(F)cc1CN1CCCC(c2cc(C(N)=O)[nH]n2)C1` (centres undefined), the INHIBITION is given as 30.91%.
The same measure for `CC(C)n1nc(CN2CCOCC2)c2c1CN(C(=O)c1ccno1)C2`: 29.3%; for `Cn1cnc2ccc(NC(=O)CCCn3cccn3)cc2c1=O`: 25.61%.
The same measure for `CC(=O)N(C)CC(=O)Nc1ccc(C)cc1OCc1ccccc1`: 50.03%.
The same measure for `CN1CC2(CCCN(Cc3nnc(-c4ccco4)o3)CC2)OC1=O` (centres undefined): 16.82%; for `O=C(COCc1ccccc1)N1CCCC(n2cncn2)C1` (centres undefined): 24.15%.
`Cc1noc(C2CCN(C(C)c3nc(C(C)(C)C)no3)CC2)n1` (centres undefined): the INHIBITION is 11.42%.
